# Assay outcomes: PubChem, National Center for Advancing Translational Sciences (NCATS)
# POLH inh: inhibitors of human DNA polymerase eta; Q9Y253; recombinant Pol eta, fluorescent DNA replication assay; Potency, µM (series often up to 114 µM), usual class: inhibitors; hit rate 1.2% among 390,000; AID 588591
#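 Pol eta at 10 nM preincubated with compounds 15 min at room temperature; reaction started with fluorescent substrate (50 nM final) and read kinetically at 0 and 10 min.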
# Pol kappa inh: blocks human DNA polymerase kappa activity; Q9UBT6; purified Pol kappa, fluorescent DNA synthesis assay, 10 min; Potency, µM (highest dose often 107 µM), hits mostly inhibitors; hit rate 0.53% among 400,000
#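 Kinetic fluorescence readout at 0 and 10 min followed reaction start with substrate at 50 nM final. Beforehand, enzyme (10 nM Pol kappa) stood 15 min with compound at room temperature; buffer-only wells were negative controls.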
# Pol iota inh: DNA polymerase iota (human) inhibition; Pol iota fluorescent replication assay, 10 min; Potency, µM (top dose mostly 115 µM), hits mostly inhibitors; hit rate 1% among 390,000; AID 588590
#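 Fluorescent replication assay read twice, at 0 min and 10 min after adding 50 nM (final) substrate. Enzyme (10 nM) and compounds were first incubated 15 min at room temperature; enzyme-free buffer wells were negative controls.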
# L3MBTL1 block: inhibitors of human L3MBTL1; Q9Y468; hit rate 0.66% among 230,000; Potency, µM (top dose mostly 57.1 µM), usual class: inhibitors; AID 485360; AlphaScreen L3MBTL1–H3K9me1 peptide binding; also: nearly all actives have a fitted effect of over 60% in size
# Target sequence (Q9Y468 whole entry, looked up): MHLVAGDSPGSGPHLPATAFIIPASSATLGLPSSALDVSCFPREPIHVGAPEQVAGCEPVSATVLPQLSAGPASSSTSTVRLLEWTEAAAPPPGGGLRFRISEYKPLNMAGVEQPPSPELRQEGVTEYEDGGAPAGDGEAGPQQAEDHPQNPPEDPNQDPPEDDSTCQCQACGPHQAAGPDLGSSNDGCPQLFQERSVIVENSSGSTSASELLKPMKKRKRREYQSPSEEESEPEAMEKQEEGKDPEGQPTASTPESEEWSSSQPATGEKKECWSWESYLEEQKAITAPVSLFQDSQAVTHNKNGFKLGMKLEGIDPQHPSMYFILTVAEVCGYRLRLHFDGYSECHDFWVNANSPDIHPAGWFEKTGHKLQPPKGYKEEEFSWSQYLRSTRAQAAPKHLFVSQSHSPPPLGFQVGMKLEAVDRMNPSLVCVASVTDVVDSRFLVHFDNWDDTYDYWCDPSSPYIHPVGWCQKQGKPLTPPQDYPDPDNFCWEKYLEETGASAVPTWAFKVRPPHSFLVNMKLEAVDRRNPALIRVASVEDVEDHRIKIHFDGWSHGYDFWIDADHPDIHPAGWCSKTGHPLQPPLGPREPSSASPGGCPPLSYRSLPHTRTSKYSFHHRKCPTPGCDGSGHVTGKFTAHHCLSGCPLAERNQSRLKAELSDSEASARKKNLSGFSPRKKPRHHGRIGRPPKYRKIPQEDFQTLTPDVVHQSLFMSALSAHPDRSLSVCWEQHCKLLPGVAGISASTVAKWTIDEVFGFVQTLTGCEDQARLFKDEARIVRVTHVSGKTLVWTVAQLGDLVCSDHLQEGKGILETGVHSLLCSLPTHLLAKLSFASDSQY
#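 L3MBTL1 (50 nM) pre-complexed 30 min with biotinylated H3(1-15)K9me1 peptide (75 nM), then compounds added for 30 min at room temperature; AlphaScreen streptavidin donor/nickel chelate acceptor beads (10 ug/mL final) read after 30 min dark incubation.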
# APEX1 inh: inhibitors of human APE1 endonuclease | Potency, µM (highest dose often 65.8 µM), actives largely listed as inhibitors | AID 2517 | recombinant APE1, TAMRA/BHQ-2 abasic DNA cleavage fluorescence | hit rate 0.35% among 350,000 | P27695; also: nearly all actives have a fitted effect of over 55% in size
#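 APE1 at 0.75 nM preincubated 15 min at room temperature with compound. Reaction then started with 50 nM double-stranded THF-abasic substrate labelled with TAMRA/BHQ-2, and 525/598 nm fluorescence read kinetically. Activity taken as third-minus-first read difference, normalized to DMSO and NSC13755 controls.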
# Pol beta inh: DNA polymerase beta (human) inhibition | P06746 | hit rate 1.3% among 340,000 | Pol beta primer extension/strand displacement, fluorescence kinetic | Potency, µM (top dose mostly 114 µM), hits mostly inhibitors
#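 10 nM enzyme + cpd, 15 min RT; start with substrate 50 nM final; read 0 min and after 10 min RT. Corrected, normalized data; 4-parameter Hill curve fit.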
# Hits are given with their value; – = inactive; ? = inconclusive; · = no result shown; ! = not active in a repeat; [ ] = dose if it differs, or a comment. Only some compounds are listed: those with a hit (about 2.5% of all), similar ones and a draw of the others. Calls follow the shape of the dose curve; as a rule, active = well fitted curve in the direction sought with a large enough effect; inconclusive = small, poorly fitted or top-dose-only effect, or another doubt; inactive = no such curve, though single readings can be large; an effect the other way counts as inactive or inconclusive.
SMILES,POLH inh,Pol kappa inh,Pol iota inh,L3MBTL1 block,APEX1 inh,Pol beta inh
COc1ccc(CC2NCCC3=CC(=O)CCC32)cc1O (configuration not stated),–,?,56µM,·,·,·
O=C(N/N=C\c1cccnc1)c1cc(-c2ccc(Cl)s2)[nH]n1,?,–,?,–,?,14µM
CC(C)NC(=O)C1CCN(C2CCN(Cc3nc4ccccc4s3)CC2)CC1,–,–,–,–,–,–
NS(=O)(=O)c1ccc(N=Nc2c(O)c(C(=O)O)cc3ccccc23)cc1,40µM,–,?,–,–,35µM
Cc1nnc(SCC2=C(C(=O)O)N3C(=O)C(NC(=O)Cc4ccccc4)C3SC2)s1 (configuration not stated),22µM,?,?,–,–,·
CCOC(=O)c1c(C)c(C(=O)NCc2ccco2)c(C)n1Cc1ccccc1,?,–,?,–,–,39.8µM
COCCCn1c(=N)c(C(=O)NCc2ccco2)cc2c(=O)n3ccccc3nc21,–,–,79µM,·,·,–
CC(=O)c1cccc(NC(=O)c2sc3nc4c(cc3c2N)CCCC4)c1,79µM,–,–,·,·,?
O=S(=O)(NCc1ccco1)c1ccccc1Br,–,–,89.1µM!,·,–,?
O=c1[nH]n2c(=O)c3c([nH]c2c1N=Nc1cccc(Cl)c1)CCC3,20µM,89µM,20µM,3.5µM,–,8.9µM
CN(C)Cc1nc(-c2cn(C)c3ccccc23)no1,·,–[19.4 µM],·,·,–,·
O=C(COc1ccc(-n2cnnn2)cc1)Nc1cccc(Cl)c1Cl,–,–,?,·,–,50µM
CCn1c(C)cc(/C=C2\NC(=O)N(Cc3ccc(Cl)cc3)C2=O)c1C,–,–,–,–,–,–
COc1ccccc1C(=O)NCCC(=O)NCc1ccccn1,–,–,–,–,–,·
CCOC(=O)C1=C(N)Oc2ccc(Br)cc2C1C(C#N)C(=O)OCC (configuration not stated),·,–,·,·,–,·
O=C(O)C1CC(O)CN1c1nc(Cl)ccc1[N+](=O)[O-] (configuration not stated),–,–,–,–,–,–
COc1ccc(-c2noc(-c3ccc(NCC4CCCO4)c([N+](=O)[O-])c3)n2)cc1OC (configuration not stated),–,–,–,·,·,–
COc1cccc(-c2cc3nc4c(c(N5CCC6(CC5)OCCO6)n3n2)CCC4)c1,–,–,–,–,–,–
COc1ccc(NC(=O)c2ccccc2NS(=O)(=O)c2ccc(C)cc2)c([N+](=O)[O-])c1,–,–,–,–,?,–
COc1cc(N(C)C)c(OC)cc1C=O,·,–,?,·,·,·
Cc1ccccc1N1CC(C(=O)Nc2nnc(SCc3ccccn3)s2)CC1=O (configuration not stated),50µM,–,?,·,–,79µM
CSc1cccc(NC(=O)CN(Cc2ccc(Cl)cc2)S(C)(=O)=O)c1,–,–,89µM,·,–,–
Cc1ccc(Cn2c(C3CCCN3c3nc(-c4cc(Cl)c(N)c(Cl)c4)cs3)nc3cc(C(=O)NCCCO)ccc32)cc1 (configuration not stated),–,–,44.7µM,·,·,·
O=C(Cc1ccccc1)NC1(O)C(=O)c2ccccc2C1=O,?,–,7.08µM,·,?,–
O=C(O)c1ccccc1-c1ccccc1C(=O)Nc1ccc2c(c1)[nH]c(=O)c1ccccc12,50.1µM,–,–,–,–,–
SMILES,POLH inh,Pol kappa inh,Pol iota inh,L3MBTL1 block,APEX1 inh,Pol beta inh
CC(=O)c1ccc(NC(=O)CN2CCCCCC2)cc1,–,–,–,·,–,–
COc1cccc(-c2noc(-c3cc4ccccc4oc3=O)n2)c1OC,–,–,70.8µM,·,·,–
CCOC(=O)N1CCN(C(=O)CSCc2nc(-c3ccccc3F)oc2C)CC1,–,–,89µM,–,–,–
O=C(O)c1ccsc1Cc1cccs1,–,·,·,·,·,·
CNS(=O)(=O)c1ccc2c3c(cccc13)C(=O)N2,–,–,–,–,–,–
C[n+]1c(/C=C/c2ccnc3ccccc23)cc(/C=C/c2ccnc3ccccc23)c2ccccc21,·,–,?,·,·,·
